Assay outcomes from PubChem.
HT1080 IDH1KD tx = qHTS for induction of synthetic lethality in tumor cells producing 2HG: qHTS for the HT-1080-IDH1KD cell line; 360,000 tested, 2% active; Potency, µM (doses to about 46.1 µM), for inactives: top-dose activity, negative = toxicity, hits mostly cytotoxic; HT-1080 IDH1 knockdown viability, ATP luminescence, 48 h;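 also: 0% = DMSO wells and -100% = cell-free medium wells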
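Knockdown cells (IDH1KD HT-1080) received compounds 2 h after plating at 750 cells/well and were kept 48 h at 37 °C in 5% FBS RPMI. A CellTiter-Glo luminescence read gave % activity for curve fitting.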
HepG2 viability = qHTS for Inhibitors of TGF-b: Cytotox Counterscreen | HepG2 CAGA-GFP viability, ATP luminescence, 18 h | Potency, µM (titrated, usually from 46.1 µM), inactives show at the top dose activity change, negative = cytotoxicity, actives largely listed as cytotoxic | 410,000 tested, 0.76% active | AID 588856, 2011
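HepG2 CAGA-GFP cells (1000/well, DMEM with 1% FBS) received compound, then TGF-beta at 500 pg/mL final, and were incubated 18 hours at 37 degrees C. Viability was read by CellTiter-Glo luminescence. Media-only wells were set as complete cell-killing and DMSO as no toxicity.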
TGFb SMAD3 inh = qHTS for Inhibitors of TGF-b | HepG2 CAGA-GFP TGF-b/SMAD3 reporter, GFP fluorescence, 18 h; TGF-beta stimulated, 500 pg/mL final | Potency, µM (doses to about 46.1 µM), inactives show at the highest dose activity, negative = inhibition, hits mostly inhibitors | 410,000 tested, 1.2% active | AID 588855, 2011; also: % is scaled to controls: 0 for no effect and ±100 for the full control effect; nearly all actives have a fitted effect of over 65% in size
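HEPG2 CAGA-GFP cells (1000/well, DMEM with 1% FBS) were pre-incubated 2 h at 37 degrees C, given compound by pin tool, then stimulated with TGF-beta at 500 pg/mL final for 18 h before per-cell GFP fluorescence imaging.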
HT1080NT lethal = qHTS for induction of synthetic lethality in tumor cells producing 2HG: qHTS for the HT-1080-NT fibrosarcoma cell line; HT-1080-NT fibrosarcoma viability, CellTiter-Glo ATP luminescence, 48 h; Potency, µM (doses to about 46.1 µM), for inactives: at the top dose activity, negative = less viability, actives largely listed as cytotoxic; 360,000 tested, 1.6% active;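 also: NT is the 2HG producing partner of a matched IDH1 knockdown line; 0% = DMSO-treated cells and -100% = media-only wells without cells; nearly all actives have a fitted effect of over 55% in size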
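Luminescent CellTiter-Glo readout after 48 hours of compound exposure at 37 degrees C defined viability of HT-1080-NT cells. Activity was normalized to DMSO wells and cell-free media wells; concentration-response curves were fitted and assigned curve classes.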
DT40 TDP1 no CPT = qHTS for Inhibitors of human tyrosyl-DNA phosphodiesterase 1 (TDP1): qHTS in cells in absence of CPT; DT40 Tdp1-/- hTDP1 cells, no CPT, ATP luminescence, 48 h; Potency, µM (doses to about 46.2 µM), for inactives: at the highest dose activity change, negative = growth inhibition, most hits filed as inhibitors; 420,000 tested, 15% active; AID 686978, 2013; also: % is scaled to controls: 0 for no effect and ±100 for the full control effect; nearly all actives have a fitted effect of over 55% in size
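Chicken DT40 Tdp1-/- cells stably complemented with human TDP1 were seeded at 400 cells/well with DMSO in place of 20 nM camptothecin. After compound pinning, cells grew at least 48 hr at 37 °C; viability read by CellTiter-Glo luminescence.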
DT40 TDP1 CPT = qHTS for Inhibitors of human tyrosyl-DNA phosphodiesterase 1 (TDP1): qHTS in cells in presence of CPT. chicken DT40 Tdp1-/-;hTDP1 cells + 20 nM CPT, ATP luminescence, 48 h. Potency, µM (series often up to 46.2 µM), for inactives: at the top dose activity change, negative = growth inhibition, actives largely listed as inhibitors. 420,000 tested, 12% active. AID 686979, 2013; also: % is scaled to controls: 0 for no effect and ±100 for the full control effect; nearly all actives have a fitted effect of over 55% in size
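Chicken DT40 Tdp1-/- cells complemented with human TDP1, 400 cells/well, exposed to compounds plus 20 nM camptothecin for at least 48 h at 37 C; viability read as ATP content by CellTiter-Glo luminescence.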
* hit, by the source's call; ? = inconclusive; . = no result shown; [ ] = remark or other dose. An excerpt weighted towards active compounds, which were near 17% of everything screened. Calls follow the shape of the dose curve; as a rule, active = well fitted curve in the direction sought with a large enough effect; inconclusive = small, poorly fitted or top-dose-only effect, or another doubt; inactive = no such curve, though single readings can be large; an effect the other way counts as inactive or inconclusive. Potency is read from the fitted curve at half-maximal effect.

SMILES	HT1080 IDH1KD tx	HepG2 viability	TGFb SMAD3 inh	HT1080NT lethal	DT40 TDP1 no CPT	DT40 TDP1 CPT
CCOC(=O)c1ccc(N2C(=O)c3n[nH]c(-c4ccco4)c3C2c2ccc(OC)cc2OC)cc1 (stereo unspecified)	.	-46%	16µM*	.	18µM*	23µM*
O=c1c2c(-c3ccccc3)csc2nc2c3ccccc3c(NCCN3CCOCC3)nn12	10µM*	-4%	0%	15µM*	5.2µM*	8.2µM*
COc1ccccc1N(Cc1ccccc1)S(=O)(=O)c1cccc(C(=O)Nc2ccccn2)c1	?	-10%	-21%	?	?	?
COc1ccc(NC(=O)CSc2nc3cc(OC)c(OC)cc3c3nc(-c4ccccc4)nn23)cc1Cl	.	-2%	-2%	.	-6%	25%
Nc1nc(OCC2CCCCC2)c2[nH]cnc2n1	?	-25%	-7%	?	?	-12%
Cc1ccc(CCNC(=O)C2CCN(S(=O)(=O)c3ccc4c(c3)NC(=O)C(C)S4)CC2)cc1 (stereo unspecified)	?	-15%	?	0%	18µM*	?
CC(=O)n1cc([C@@H]2C=C(C(=O)Nc3ccccc3)O[C@H](OCc3ccc(CO)cc3)C2)c2ccccc21	-16%	-20%	?	-15%	13µM*	23µM*
Cc1ccc(Nc2nc(N)c([N+](=O)[O-])c(N3CCC(C)CC3)n2)cc1C	3%	7%	-7%	10%	?	?
CCC(c1nnnn1Cc1ccc(OC)cc1)N(CCCO)Cc1cc2cc3c(cc2[nH]c1=O)OCO3 (stereo unspecified)	-20%	-45%	-6%	-16%	?	?
Cc1ccc(S(=O)(=O)N2C[C@H]3N(C(=O)OC(C)C)N(C(=O)OC(C)C)C[C@H](OC(=O)NCc4ccccc4F)[C@@]3(O)C2)cc1	-13%	-15%	-21%	-18%	23µM*	?
COc1ccc(NC(=O)C(c2ccncc2)n2c(=O)c(-c3ccco3)nc3ccccc32)cc1 (stereo unspecified)	?	.	.	-25%	23µM*	?
CSc1ccc(CN2CCC(C)(Oc3ccc(C(C)=O)cc3)C2)cc1 (stereo unspecified)	4%	-20%	11%	-1%	?	?
O=C(N/N=C/c1cccnc1)c1ccc2c(c1)OCCO2	0%	-6%	0%	3%	10%	3%
CC(C)(C)NC(=O)C(c1cccc2ccccc12)n1c(=O)c(-c2cc3ccccc3[nH]2)nc2ccccc21 (stereo unspecified)	?	.	.	-29%	?	?
Cc1cccc(C)c1NC(=O)C1(C)CSCC(=O)N1CCOc1ccccc1 (stereo unspecified)	1%	.	.	1%	-26%	14%
CC(=O)Nc1ccccc1-c1nc(CNC(=O)c2cccc(-n3cccn3)c2)c(C)o1	.	.	.	.	-3%	10%[9.04 µM]
Cc1ccc(S(=O)(=O)c2cn(Cc3ccccc3)c3cc(N4CCCC4)c(F)cc3c2=O)cc1	.	12%	10%	.	5.8µM*	5.8µM*
COc1ccc(C(=O)NCCCNC(=O)c2ccc(C)nc2)cc1	8%	-3%	-29%	2%	-18%	4%
CCC(c1nnnn1Cc1ccco1)N(CCc1ccccc1)Cc1cc2cc(C)ccc2[nH]c1=O (stereo unspecified)	?	5%	?	-27%	?	21µM*
COc1ccc(OC)c(CN2C(=O)c3ccccc3C2c2nnnn2Cc2ccccc2)c1 (stereo unspecified)	-1%	.	.	7%	21µM*	?
